From PubChem
Pf growth 48h: inhibits P. falciparum growth in the first generation, 48 h; Potency, µM (highest dose often 28.7 µM), inactives show top-dose activity change, negative = inhibition, usual class: inhibitors; 5.9% of 310,000 active; AID 504832; P. falciparum luciferase growth in erythrocytes, 48 h; note: potency is the fitted concentration of half-maximal effect; % is set by controls: 0 for no effect and ±100 for the full control effect
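Cell-based growth assay: transgenic P. falciparum expressing firefly luciferase, cultured in red cells within RPMI 1640 containing 0.5% w/v Albumax, 24 mM bicarbonate and gentamycin. A drop in luciferase activity indicates inhibition.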
Pf growth 96h: P. falciparum growth inhibition at 96 hours; P. falciparum luciferase reporter growth, 96 h; Potency, µM (series often up to 28.7 µM), without a hit: at the top dose activity change, negative = inhibition, usual class: inhibitors; 6.9% of 320,000 active; AID 504834; note: potency is the fitted concentration of half-maximal effect; % is set by controls: 0 for no effect and ±100 for the full control effect
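Delayed-death screen, second-generation endpoint: infected erythrocytes, 2% hematocrit, 0.05% parasitemia final; 96 hours at 37 C, 5% CO2; luciferase detection reagent; luminescence decrease equals reduced growth.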
LASV entry inh: inhibitors of Lassa virus binding or cell entry. 1.2% of 300,000 active. AID 540256. Lassa virus pseudotype entry inhibition, cell reporter. Potency, µM (highest dose often 37.9 µM), without a hit: at the highest dose activity change, negative = inhibition, usual class: inhibitors; calls by dose curve; tested in HEK293 cells; note: potency is the fitted concentration of half-maximal effect; % is set by controls: 0 for no effect and ±100 for the full control effect; nearly all actives have a fitted effect of over 50% in size
Marburg entry inh: Marburg virus entry inhibition; 1.8% of 300,000 active; AID 540276; Marburg virus pseudotyped entry inhibition, cell reporter; Potency, µM (series often up to 37.8 µM), inactives show at the top dose activity change, negative = inhibition, most hits filed as inhibitors; calls by dose curve; tested in HEK293 cells; note: potency is the fitted concentration of half-maximal effect; % is set by controls: 0 for no effect and ±100 for the full control effect
Shiga inhibitor: inhibitors of Shiga toxin in Vero cells | Vero cells, Shiga toxin protein synthesis inhibition reporter | inhibition, % at 38.7 µM | 9.2% of 290,000 active; in the data active = inhibition mostly above about 28%, no sharp cut-off; inactive = mostly below about 43%; note: 0% is about no effect
Cycloheximide cs: counter-screen for Shiga toxin inhibitors: cycloheximide protein synthesis inhibition | cell reporter, cycloheximide protein synthesis inhibition counterscreen | max response, % | 12% of 300,000 active; in the data active = max response mostly above about 13%, no sharp cut-off; inactive = mostly below about 14%; note: read at 38.3 µM for the half of the compounds with a filed dose; 0% is about no effect
* marks the source's active call; other numbers are inactive results; u = inconclusive; x = not tested or not shown; + = active, no number; [ ] = dose if it differs, or a comment. This is a sample that favours compounds with a hit; in the whole collection about 19% have one here. Unless noted, calls come from the whole dose curve; as a rule, active = well fitted inhibition curve with a large enough effect; inconclusive = small, poorly fitted or top-dose-only effect, or another doubt; inactive = no such curve, though single readings can be large or run the other way.

SMILES	Pf growth 48h	Pf growth 96h	LASV entry inh	Marburg entry inh	Shiga inhibitor	Cycloheximide cs
Cc1cccc([C@@H]2[C@@H]3C(=O)N(Cc4ccccc4)C(=O)[C@@H]3[C@]3(C)C(=O)N(c4cccc(F)c4)C(=O)N23)c1	10.4µM*	u	x	x	x	x
COc1cc2c(cc1NC(=O)c1ccccc1F)CCCC2	87.8%	33.8%	u	u	92.6*	50.3*
COc1cc(C(=O)N2CCN(S(=O)(=O)c3ccc(C)cc3)CC2)ccc1OCc1c(C)noc1C	4.15µM*	x	-21.7%	-3.5%	23.1	-3.4
Cc1ccc(OCCN2CCN(c3nc(NCc4ccco4)c4ccccc4n3)CC2)cc1	u	3.3%	u	u	17.0	-3.0
Cc1sc(NC(=O)COc2ccccc2)c(C#N)c1-c1ccccc1	-3.4%	u	17.5%	16.7%	-4.6	22.9*
CCOc1ccccc1NC(=O)CSc1nnc(CNC(=O)c2cc(OC)c(OC)c(OC)c2)o1	13.6%	u	11.2%[46.1 µM]	9.9%[46.1 µM]	11.2	5.0
CCOC(=O)c1nc(N)c(=O)n(-c2ccc(C)cc2)n1	-5.0%	-23.5%	1.5%	12.2%	3.9	-1.4
O=C(N/N=C/c1c(O)ccc2ccccc12)c1ccc(CO)nc1	u	23.2%	u	11.2µM*	3.0	-0.8
COc1ccccc1NC(=O)c1ccc(-n2cccn2)c([N+](=O)[O-])c1	-10.6%	-2.6%	u	-27.3%[46.1 µM]	37.4	4.5
CCOC(=O)C(=O)Cc1nc(OCc2ccccc2)cc(OCc2ccccc2)n1	x	x	-20.3%[46.1 µM]	u	x	x
Cn1c(CC(=O)Nc2ccccc2)c(Sc2ccccc2)c2ccccc21	u	8.28µM*	0.7%	-18.4%	-4.2	-2.8
CC(C)Cc1nc2ccccc2[nH]1	0.0%	5.5%	11.7%	7.4%	-7.0	-2.9
COc1ccc(C(=O)N/N=C/c2ccc(OC)c(CN3CCCc4ccccc43)c2)cc1	1.17µM*	17.6%	u	u	1.1	9.4*
Cc1cccn2cc(-c3c[nH]c4ccccc34)nc12	u	u	x	x	121.8*	40.8*
Cc1cc(-c2ccccc2)nc(N2CCN(c3ccccn3)CC2)n1	3.5%	u	4.61µM*	9.2µM*	17.3	9.9
O=C(O)c1cc2nc3c(c(C(F)(F)F)n2n1)CCc1ccccc1-3	x	-29.0%	-0.5%	-3.8%	-9.4	-5.6
Cc1cc(C)c2nc(SCC(=O)N3CC(=O)Nc4ccccc43)c(C#N)cc2c1	13.1µM*	u	u	u	-8.1	-1.9
CCC(=O)c1c(O)n(C2CCCCCC2)c(=O)[nH]c1=O	15.5%	11.8%	-4.6%	-9.9%	23.5	-1.2
N#Cc1c(-c2ccccc2)nc(SCC(=O)Nc2ccc(OC(F)(F)Cl)cc2)[nH]c1=O	-16.7%	3.7µM*	x	x	-3.9	-4.5
CCCc1cc(C(N)=O)c(NC(=O)c2ccco2)s1	52.3%	0.415µM*	-0.6%	-2.9%	+	28.5*
CCC(C)Nc1nc(-c2c[nH]c3ccccc23)cs1 (configuration not stated)	8.28µM*	u	-8.6%	u	14.8	30.7*
COc1ccc(C(OC(=O)c2c(C)noc2C)C(=O)NC2CCCC2)cc1 (configuration not stated)	u	17.4%	-11.7%	13.2%	15.5	-0.9
CCOc1ccc2[nH]c3c(N4CCN(c5ccccn5)CC4)ncnc3c2c1	u	-5.0%	u	u	-7.4	-1.0
COc1cc(-c2noc(C)c2C#Cc2ccc(N)cc2)cc(OC)c1OC	-0.2%	u	x	x	12.2	14.1*
O=C(Nc1cccnc1)c1cc(Br)c(Br)s1	u	11.7µM*	18.9%	17.8%[46.1 µM]	x	x
SMILES	Pf growth 48h	Pf growth 96h	LASV entry inh	Marburg entry inh	Shiga inhibitor	Cycloheximide cs
COC(=O)c1ccc(CSc2ccc3nnc(-c4cccc(F)c4)n3n2)o1	11.7µM*	u	x	x	-7.7	0.2
CCCCCN=C(C)c1c(O)c2ccccc2oc1=O	0.9%	u	-18.4%	u	65.1*	42.4*
Cc1ccc(S(=O)(=O)OCC(=O)Nc2ccc(C(=O)O)c(O)c2)cc1	x	x	17.5%	3.7%	x	x
CCOc1cc(-c2nnc(NC(=O)c3ccco3)o2)cc(OCC)c1OCC	u	-14.1%	2.4%	-27.5%	x	x
C/C(=N\NC(=S)Nc1cc(S(=O)(=O)N2CCOCC2)ccc1Cl)c1ccc(N2CCOCC2)cc1	1.65µM*	1.85µM*	x	x	26.4	12.6
COCCCNC(=O)c1ccc2nc(Cc3ccc(OC)cc3)oc2c1	4.8%	-1.4%	u	u	111.0	31.9*
CCOC(=O)c1ccc(NC(=O)CCc2nc(-c3ccc(C)cc3)no2)cc1	u	3.7µM*	u	-0.9%	27.8	11.5
O=C(Nc1ccc2oc(-c3ccncc3)nc2c1)c1ccc2c(c1)OCCO2	u	9.28µM*	-17.9%	-0.9%[46.1 µM]	5.6	-3.2
C=CCOc1ccc(/C=N/NC(=O)c2cc3c(OC)cc(OC)cc3[nH]2)cc1	3.29µM*	2.33µM*	x	x	5.4	2.8
CC(C)OCCCn1c(=O)c2ccccc2n2c(CCC(=O)NCc3ccccn3)nnc12	-10.8%	u	x	x	-2.1	-5.0
COC(=O)c1c(C)noc1-c1snnc1C	-4.1%	30.7%	x	x	-16.8	-1.8
CCN1CCN(C(c2nnnn2Cc2ccc3c(c2)OCO3)C(C)C)CC1 (configuration not stated)	-6.9%	4.0%	4.1%	-3.2%	-9.9	-1.4
Clc1cccc(OCCN2CCCC2)c1	-9.4%	100.7%	18.8%	5.1%	-13.2	-1.9
CCCCn1c(N)c(N(CC(C)C)C(=O)CCNC(=O)c2ccc(Br)cc2)c(=O)[nH]c1=O	-13.5%	u	-6.5%	u	x	x
Cc1cccc(C2c3[nH]c4ccccc4c3CCN2C(=O)c2noc3c2CCCC3)n1 (configuration not stated)	u	13.1µM*	x	x	12.3	1.2
CN(CCOc1ccccc1)C(=O)C1CCC(=O)N(CCc2ccc(Cl)cc2)C1 (configuration not stated)	-13.1%	-13.6%	-6.3%	u	87.2*	46.5*
COc1ccc(C2(C)NC(=O)N(CC(=O)NCC(=O)Nc3ccc(F)c(F)c3F)C2=O)cc1OC (configuration not stated)	x	x	24.7%[46.1 µM]	6.6%[46.1 µM]	x	x
NCCc1c[nH]c2ccc(O)cc12	x	x	x	u	-13.2	41.7*
O=C(NCc1ccccc1Cl)C1CCN(S(=O)(=O)N2CCCC2)CC1	14.4%	-17.3%	x	x	-5.5	-1.2
O=C(NC(=O)c1ccccc1)OCC1CCCN2CCCCC12 (configuration not stated)	x	u	x	x	-30.5	-6.0
Cc1cc(-c2nc(-c3ccc(C(C)(C)C)cc3)no2)no1	405.0%	118.9%	x	x	53.4*	39.5*
COc1ccc(CCNC(=O)COC(=O)c2ccccn2)cc1	x	x	7.6%[46.1 µM]	0.2%[46.1 µM]	x	x
O=C(c1cnn(-c2ccccc2)c1)c1cc(F)ccc1O	x	72.8%	4.5%	2.9%	82.7*	43.5*
